# Data published in article PMC11447256.
# How the values were obtained:
# Coatomer subunit gamma-1 = Coatomer subunit gamma-1 (UniProt Q9Y678); experiment: cross-linking mass spectrometry
# [1] = molecular target: T-complex protein 1 subunit delta (UniProt P50991); experiment: co-fractionation; cross-linking mass spectrometry
# Protein S100-A10 = Protein S100-A10 (UniProt P60903); experiment: cross-link between two proteins; cross-linking mass spectrometry
# [2] = molecular target: Phosphoglycerate kinase 2 (UniProt P07205); experiment: co-fractionation; co-fractionation; cross-linking mass spectrometry
# [3] = molecular target: 26S proteasome non-ATPase regulatory subunit 5 (UniProt Q16401); experiment: cross-link between two proteins; cross-linking mass spectrometry; two-hybrid or complementation screen
# Sequence of 26S proteasome non-ATPase regulatory subunit 5 (Q16401 whole entry): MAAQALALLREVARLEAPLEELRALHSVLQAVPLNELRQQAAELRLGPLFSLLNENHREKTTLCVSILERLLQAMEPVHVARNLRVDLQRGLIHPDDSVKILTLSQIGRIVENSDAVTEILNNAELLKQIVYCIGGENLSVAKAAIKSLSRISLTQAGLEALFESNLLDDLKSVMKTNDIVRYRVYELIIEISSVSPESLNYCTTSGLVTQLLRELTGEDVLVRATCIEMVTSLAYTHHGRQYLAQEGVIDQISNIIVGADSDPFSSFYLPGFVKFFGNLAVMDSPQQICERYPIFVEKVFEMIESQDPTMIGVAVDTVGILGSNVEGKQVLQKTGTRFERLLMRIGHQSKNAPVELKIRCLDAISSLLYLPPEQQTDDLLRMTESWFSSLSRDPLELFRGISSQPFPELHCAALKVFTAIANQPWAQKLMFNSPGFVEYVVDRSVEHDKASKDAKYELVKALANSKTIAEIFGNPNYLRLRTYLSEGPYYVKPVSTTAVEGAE
# Sequence of T-complex protein 1 subunit delta (P50991 whole entry, stated change not applied, one chain of several): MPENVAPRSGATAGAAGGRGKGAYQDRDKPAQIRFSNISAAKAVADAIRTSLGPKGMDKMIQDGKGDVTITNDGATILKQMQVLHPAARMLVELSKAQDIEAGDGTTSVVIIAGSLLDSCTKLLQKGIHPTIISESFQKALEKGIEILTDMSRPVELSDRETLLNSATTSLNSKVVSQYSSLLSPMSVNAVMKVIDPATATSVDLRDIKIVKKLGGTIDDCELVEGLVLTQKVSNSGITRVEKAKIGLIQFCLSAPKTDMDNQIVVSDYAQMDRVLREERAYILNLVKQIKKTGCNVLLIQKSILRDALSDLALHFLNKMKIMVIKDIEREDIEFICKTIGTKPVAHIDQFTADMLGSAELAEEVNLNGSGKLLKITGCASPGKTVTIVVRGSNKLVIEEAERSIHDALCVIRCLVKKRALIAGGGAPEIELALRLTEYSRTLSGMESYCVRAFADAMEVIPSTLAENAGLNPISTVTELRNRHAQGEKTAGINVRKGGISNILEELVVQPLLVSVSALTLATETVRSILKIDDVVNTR
# Sequence of Protein S100-A10 (P60903 whole entry): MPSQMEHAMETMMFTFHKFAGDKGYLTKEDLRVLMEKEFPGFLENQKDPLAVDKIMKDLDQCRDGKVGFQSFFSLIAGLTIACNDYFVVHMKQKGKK
# Sequence of Phosphoglycerate kinase 2 (P07205 whole entry): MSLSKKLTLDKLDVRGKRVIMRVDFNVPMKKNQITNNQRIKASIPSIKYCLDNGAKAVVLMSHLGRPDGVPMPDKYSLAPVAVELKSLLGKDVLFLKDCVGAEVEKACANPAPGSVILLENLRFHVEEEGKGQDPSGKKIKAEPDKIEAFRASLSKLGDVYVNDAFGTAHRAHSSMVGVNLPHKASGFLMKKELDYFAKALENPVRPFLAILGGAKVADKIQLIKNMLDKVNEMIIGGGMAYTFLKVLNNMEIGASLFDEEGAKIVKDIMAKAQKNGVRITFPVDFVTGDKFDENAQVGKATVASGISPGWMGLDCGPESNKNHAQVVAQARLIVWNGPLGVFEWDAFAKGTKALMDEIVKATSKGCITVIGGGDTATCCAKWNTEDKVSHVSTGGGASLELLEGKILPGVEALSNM
# Sequence of Coatomer subunit gamma-1 (Q9Y678 whole entry): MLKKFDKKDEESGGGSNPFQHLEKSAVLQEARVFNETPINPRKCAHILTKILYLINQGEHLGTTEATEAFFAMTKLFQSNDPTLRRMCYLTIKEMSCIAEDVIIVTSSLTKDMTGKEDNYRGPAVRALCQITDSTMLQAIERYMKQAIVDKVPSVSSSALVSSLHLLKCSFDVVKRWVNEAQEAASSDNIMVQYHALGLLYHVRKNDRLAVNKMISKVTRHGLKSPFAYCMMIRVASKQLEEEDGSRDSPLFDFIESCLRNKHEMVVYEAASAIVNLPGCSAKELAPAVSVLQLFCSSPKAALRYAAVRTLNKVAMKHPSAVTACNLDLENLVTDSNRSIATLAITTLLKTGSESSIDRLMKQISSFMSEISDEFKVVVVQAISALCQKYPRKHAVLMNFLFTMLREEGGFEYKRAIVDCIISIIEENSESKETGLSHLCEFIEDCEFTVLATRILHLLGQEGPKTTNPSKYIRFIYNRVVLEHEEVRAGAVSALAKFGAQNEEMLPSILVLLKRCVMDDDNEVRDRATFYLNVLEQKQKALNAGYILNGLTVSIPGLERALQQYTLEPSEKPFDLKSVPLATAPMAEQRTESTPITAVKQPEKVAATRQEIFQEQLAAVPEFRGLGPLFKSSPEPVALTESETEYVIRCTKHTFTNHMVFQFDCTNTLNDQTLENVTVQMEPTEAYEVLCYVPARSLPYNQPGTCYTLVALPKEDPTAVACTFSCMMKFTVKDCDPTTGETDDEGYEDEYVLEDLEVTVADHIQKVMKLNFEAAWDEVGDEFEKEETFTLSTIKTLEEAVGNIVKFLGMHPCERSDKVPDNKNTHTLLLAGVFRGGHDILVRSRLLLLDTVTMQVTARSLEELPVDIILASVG
substance,measurement,setting,value
"Coatomer subunit beta, P53618",listed as a hit,Coatomer subunit gamma-1,yes
"T-complex protein 1 subunit gamma, P49368",listed as a hit,[1],yes
"Putative annexin A2-like protein, A6NMY6",listed as a hit,Protein S100-A10,yes
"Phosphoglycerate kinase 1, P00558",listed as a hit,[2],yes
"26S proteasome regulatory subunit 7, P35998",listed as a hit,[3],yes
